FLuc counter = firefly luciferase modulation, counter-screen for miR-21 project; P08659; Potency, µM (highest dose often 57.5 µM), without a hit: top-dose activity change, negative = inhibition, actives largely listed as inhibitors; purified FLuc, Km substrates, luminescence inhibition; 360,000 tested, 6.9% active; AID 588342;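 note: plate controls were vehicle for no effect and reference inhibitor for full effect; nearly all actives have a fitted effect of over 55% in size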
Target sequence (P08659 whole entry, looked up): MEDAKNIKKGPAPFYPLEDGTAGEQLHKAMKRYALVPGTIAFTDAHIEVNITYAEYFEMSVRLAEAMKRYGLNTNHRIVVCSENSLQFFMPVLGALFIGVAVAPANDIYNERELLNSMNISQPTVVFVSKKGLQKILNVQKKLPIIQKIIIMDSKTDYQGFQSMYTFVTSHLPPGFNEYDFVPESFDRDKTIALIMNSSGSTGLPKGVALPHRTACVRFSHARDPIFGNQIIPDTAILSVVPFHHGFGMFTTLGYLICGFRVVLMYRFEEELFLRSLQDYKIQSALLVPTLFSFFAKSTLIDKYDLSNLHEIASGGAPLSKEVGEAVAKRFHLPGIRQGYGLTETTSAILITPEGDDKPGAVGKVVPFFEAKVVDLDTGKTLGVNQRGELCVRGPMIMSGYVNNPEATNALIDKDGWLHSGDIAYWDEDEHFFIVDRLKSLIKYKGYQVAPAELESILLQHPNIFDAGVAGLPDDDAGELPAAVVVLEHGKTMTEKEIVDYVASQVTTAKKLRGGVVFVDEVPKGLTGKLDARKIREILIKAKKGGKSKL
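Biochemical qHTS of compounds, final roughly 60 µM downward over six points, against 10 nM purified firefly luciferase using Km concentrations of substrates (10 uM D-luciferin, 10 uM ATP) in Tris acetate pH 7.5 buffer; luminescence output.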
ELG1 DNA repair = ELG1-dependent DNA repair inhibition; HEK293T ELG1-luciferase reporter, luminescence, 16 h; DNA damage induced by 5-fluorouridine; Potency, µM (titrated, usually from 46.1 µM), for the others: at the top dose activity change, negative = inhibition, actives largely listed as inhibitors; 330,000 tested, 2.3% active; note: % is set by controls: 0 for no effect and ±100 for the full control effect; nearly all actives have a fitted effect of over 55% in size
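5-Fluorouridine DNA damage + compound/DMSO, 2,000 cells/well, 16 h, 37 °C/5% CO2. ONE-Glo, 30 min RT, luminescence. Readout = decrease in reporter signal.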
Rab9 promoter act = activators of Rab9 promoter. Huh7 Rab9 promoter-luciferase reporter, luminescence, 24 h. Potency, µM (top dose mostly 9.22 µM), for the others: at the highest dose activation, negative = inhibition, actives largely listed as activators. 320,000 tested, 2.8% active; note: % of control where 0% means no effect; nearly all actives have a fitted effect of over 60% in size
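Measured in stably transfected Huh7 cells bearing a Rab9 promoter–luciferase construct: 24 h compound treatment at 37 °C, followed by luminescence detection.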
SMN2 splice enh = increases expression of the SMN2 splice variant | HEK293 SMN2-luciferase splicing reporter, luminescence, 30-36 h | Potency, µM (doses to about 46.1 µM), for the others: at the highest dose activity change, positive = activation, usual class: activators | 210,000 tested, 2.8% active; note: % of control where 0% means no effect; nearly all actives have a fitted effect of over 55% in size
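qHTS luciferase splicing reporter: luminescence rises when SMN2 exon 7 is included in transfected HEK293 cells. Compound exposure lasted 30-36 h at 37C, with 4.5 mM final sodium butyrate as control, followed by a ONE-Glo read.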
ELG1 genotoxic = genotoxicity induction in ELG1-luciferase HEK293T cells. HEK293T ELG1-luciferase reporter, luminescence, 16 h. 330,000 tested, 1.3% active. Potency, µM (highest dose often 46 µM), for the others: top-dose activity change, positive = activation, hits mostly activators; note: % of control where 0% means no effect; nearly all actives have a fitted effect of over 60% in size
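Cells (2,000/well) expressing the ELG1-luciferase fusion are dosed by pin tool and kept 16 hr at 37 °C, 5% CO2. Signal comes from ONE-Glo luciferase reagent after 30 min at room temperature.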
NPC1 promoter act = activates the NPC1 promoter. Huh7 NPC1 promoter luciferase reporter, 24 h. Potency, µM (highest dose often 9.22 µM), for the others: at the top dose activation, usual class: activators. 320,000 tested, 2.4% active. AID 485313; note: % of control where 0% means no effect; nearly all actives have a fitted effect of over 60% in size
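NPC1 promoter–luciferase Huh7 cells; 24 h compound; luminescence.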
Numbers without * were called inactive; u = inconclusive; x = not tested or not shown; [ ] = dose if it differs, or a comment. Sampled rows, rich in hits. Any-hit rate of the full collection: about 9.3%. Calls come from the whole dose curve; as a rule, active = well fitted curve in the direction sought with a large enough effect; inconclusive = small, poorly fitted or top-dose-only effect, or another doubt; inactive = no such curve, though single readings can be large; an effect the other way counts as inactive or inconclusive. Potency is the fitted concentration of half-maximal effect.

SMILES | FLuc counter | ELG1 DNA repair | Rab9 promoter act | SMN2 splice enh | ELG1 genotoxic | NPC1 promoter act
CCOc1ccc(-n2c(SCC(N)=O)nnc2-c2cccnc2)cc1 | -2% | 8% | -2% | x | 1% | 0%
CCOC(=O)Cn1c(S(=O)(=O)Cc2ccc(F)cc2)nc(-c2ccccc2)c1-c1ccccc1 | -1% | -2% | 2% | 7.1µM* | -8% | 1%
Cc1c(C(=O)N2CCCCC2)c(S(=O)(=O)Nc2cccc(Br)c2)c(C)n1C | -2% | 12% | -1% | x | 0%[9.26 µM] | 2%
Cc1ccc(C(=O)N/N=C/c2ccc(-c3cccc(Cl)c3)o2)cn1 | u | u | -1% | x | -6% | -6%
COc1cc(C(=O)NC2CCN(Cc3ccccc3)CC2)cc(Cl)c1OC | -5% | -17% | -1%[1.84 µM] | x | 3% | -7%
c1ccc(Nc2nc(-c3ccccn3)cs2)cc1 | 3.8µM* | x | x | 13µM* | x | x
CCNC(=O)c1ccccc1SCC(=O)Nc1ccc(F)cc1 | -14% | u | 1% | -2% | 0% | 2%
CCOc1ccc(/C=C2/C(=O)N(c3ccc(OC)cc3)C(=S)N2CC(=O)OC)cc1OCC | 6µM* | u | u | 13µM* | u | u
O=C(CCS(=O)(=O)c1ccccc1)N1CCN(c2ccccc2)CC1 | 12µM* | u | 1.6µM* | x | u | 2.8µM*
CN(C)c1cccc(C(=O)Nc2cccc(F)c2)c1 | 19µM* | u | 2.8µM* | 14µM* | u | 2.2µM*
O=[N+]([O-])c1ccc(Nc2nc(N/N=C/c3cccc(F)c3)nc(N3CCCC3)n2)cc1 | -2% | 4.6µM* | -2% | -6% | -9% | -2%
Cc1ccnc(N2CCC(C(=O)Nc3cccc(C(F)(F)F)c3)CC2)n1 | -2% | 16µM* | 10% | -37% | 3% | 5%
Oc1ccc2ccccc2c1C=NCc1cn2ccsc2n1 | 19µM* | 2% | -3% | 9% | 2% | -3%
O=C(COC(=O)c1ccc(S(=O)(=O)N2CCCC2)cc1)NCc1ccc(Cl)cc1 | 1% | 12% | -6% | -12% | -5% | 0%
N#C/C(=C\c1ccccn1)c1ccccn1 | u | u | u | x | 5% | 29%
COc1cccc(/C=N/n2c(C)nc3ccccc32)c1OC | u | u | -3% | -48% | -3% | 0%
c1ccc(-c2csc(Nc3cccnc3)n2)nc1 | 19µM* | u | u | u | u | u
CC(NC(=O)COC(=O)c1c[nH]c2ccccc12)c1ccccc1 (configuration not stated) | x | u | x | x | -2% | x
CCC(C(=O)Nc1cc(-c2nc3cccnc3s2)ccc1C)c1ccccc1 (configuration not stated) | 11µM* | x | x | x | x | x
COc1cccc(NC(=O)C(=O)N/N=C(\C)CC(=O)Nc2ccc(NC(C)=O)cc2)c1 | 11µM* | u | 12% | x | u | -2%
COc1cccc2cc(CC(=O)c3ccc(C)cc3C)c(=O)oc12 | 11µM* | u | u | x | 11% | u
O=C(Nc1ccccc1Cl)c1ccc(COc2ccc3c(c2)CCC3)cc1 | -14% | u | u | 6.3µM* | u | u
O=C(COc1ccc(F)cc1Cl)Nc1cccc(S(=O)(=O)N2CCCC2)c1 | 13µM* | u | 3% | x | 0% | -1%
CC(=O)Nc1ccc(-c2cn3ccsc3n2)cc1 | 12µM* | u | 1.4µM* | 10µM* | 5.8µM* | 1.6µM*
CCOC(=O)N/N=C/c1c(C)c(C(=O)c2ccc(F)cc2)n2ccccc12 | -2% | u | -2% | 15% | -18% | 3%
SMILES | FLuc counter | ELG1 DNA repair | Rab9 promoter act | SMN2 splice enh | ELG1 genotoxic | NPC1 promoter act
Cc1nc(N/N=C/c2ccc(O)cc2)c2cnn(-c3ccccc3)c2n1 | u | -22% | -4% | 19% | -7% | -1%
O=C(CCOc1ccccc1)Nc1nnc(-c2ccc3c(c2)OCCO3)o1 | 11µM* | -12% | 10% | -24% | -6% | 6%
CC(=O)Nc1ccc(NC(=O)C(C)OC(=O)C2CCCCC2)cc1 (configuration not stated) | 6% | 4% | -8% | x | 0% | 2%
O=C(CCNC(=O)c1ccccc1Cl)Nc1nc(-c2ccccc2Cl)cs1 | 17µM* | u | 1% | 3% | 14% | 8%
C/C(=N\NC(=O)c1c(Br)c(C)nn1C)c1cccc(NC(=O)C2CCC2)c1 | 19µM* | -8% | -1% | 6% | 0% | 0%
O=C(CCS(=O)(=O)c1ccccc1Cl)NCc1ccc(F)cc1 | 5% | 19% | 1% | x | 1% | 2%
CCc1ccc(NC(=O)c2nn(-c3ccc(OC)cc3)c(=O)c3c2c2ccccc2n3C)cc1 | -1% | x | x | 12% | x | x
COc1cccc2sc3ccc(C#CC4(O)CCCCC4)cc3c(=O)c12 | 2.1µM* | u | 2.8µM* | x | u | 1.6µM*
COc1ccc(C(=O)Nc2ccc3c(c2)Cc2ccccc2-3)cc1 | 3% | 8% | 0% | -18% | 2% | -1%
Cc1cc(OCC(=O)N(C)C2CCCCC2)cc(C)c1Cl | u | 5% | 2% | 23% | u | 12%
CS(=O)(=O)N1CCc2cc(C(=O)OCC(=O)c3ccccc3)ccc21 | 4.8µM* | u | 3.5µM* | -4% | 13µM* | 3.2µM*
CCOc1cc(NC(=O)c2cccs2)c(OCC)cc1NC(=O)c1cccnc1 | 1% | -1% | -8% | 2% | 8% | 0%
CC1=NN(c2ccccc2)C(=O)/C1=C/c1cccc(C)c1 | 24µM* | 3% | 1% | x | 7% | -4%
CN(C)S(=O)(=O)N(CC(=O)Nc1ccc(F)c(F)c1)c1ccccc1 | 1% | 3% | -3% | -7% | -3% | 1%
CC[n+]1c(/C=C/c2ccc(N(C)C)cc2)ccc2ccccc21 | u | 12% | -51% | -116% | 3% | -28%
CCOc1ccc(-c2ccc(SCC(=O)N3CCN(c4ccccc4)CC3)nn2)cc1 | u | 18% | -2% | -16% | 1% | 3%

Compound activity deposited in PubChem by National Center for Advancing Translational Sciences (NCATS).
